Test results published in PubChem BioAssay.
Activity calls are given as the source filed them.

Test: probe aLefty1 binding on compound microarray – biochemical, small-molecule microarray, 635/667 nm fluorescence, primary screen (AID 1153);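 also: score merges spot fluorescence with signal-to-noise ratio from the scanned slide images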
Conditions: higher = more signal

**Q.** For `C=CCC(OC(C)=O)[C@@H]1[C@@H](N(Cc2ccc(-c3ccccc3)cc2)C(=O)Cc2ccc(OC)cc2)c2cc(OCCCO)ccc2N1C(=O)Cc1ccc2ccccc2c1` (stereo partly drawn), which composite z-score is on record?
**A.** -0.0654

**Q.** Which composite z-score does the source give for `CN1C(=O)C2C=CC(C(O)C#Cc3ccccc3)N(N3CCCCC3)C2C1=O` (stereo not drawn) here?
**A.** 0.807

**Q.** Which composite z-score does the source give for `C=CC(=C)[C@H]1Oc2ccccc2S(=O)(=O)N2CCC[C@@H]12` here?
**A.** 0.131

**Q.** Which composite z-score does the source give for `C=CCC(OC(C)=O)[C@@H]1[C@@H](N(Cc2ccc(-c3cccc(C(F)(F)F)c3)o2)C(=O)c2ccc(C)cc2)c2cc(OCCCO)ccc2N1C(=O)Cc1ccc2ccccc2c1` (stereo partly drawn) here?
**A.** -0.0035

**Q.** For `COCCOC(=O)N1C(=O)[C@@]2(c3cc(C#CCC(C(=O)OC)C(=O)OC)ccc31)[C@H](C(=O)N1CCN(c3ncccn3)CC1)[C@H]1C(=O)O[C@H](c3ccccc3)[C@H](c3ccccc3)N1[C@@H]2c1ccccc1OCCO`, which composite z-score is on record?
**A.** 0.312

**Q.** With `CC(C)=CCCC(C)=CC(O)C1C=CC2C(=O)N(C)C(=O)C2N1Nc1ccccc1` (stereo not drawn) as the molecule, how does the composite z-score read?
**A.** 0.525

Test: plasmodial surface anion channel blockers, osmotic lysis – cell-based, P. falciparum Indochina, OD700, 1 h, primary screen (AID 1154)
Conditions: P. falciparum Indochina infected RBC osmotic lysis, higher = more signal, called active from +8 up or from −8 down

**Q.** For `C=CCN1C(=O)[C@@]2(Cc3ccccc31)N=C(c1ccc(OCCCO)cc1)O[C@H]2c1ccccc1`, which z-score is on record?
**A.** 14.6 (active)

**Q.** With `[N-]=[N+]=Nc1ccccc1[C@@H]1OC(c2ccc(OCCCO)cc2)=N[C@]1(CCS(=O)(=O)c1ccccc1)C(N)=O` as the molecule, how does the z-score read?
**A.** 29.1 (active)

**Q.** Which z-score does the source give for `CN(C)C(=O)[C@@]1(CCS(=O)(=O)c2ccccc2)COC(c2ccc(OCCCO)cc2)=N1` here?
**A.** 25.6 (active)

**Q.** Which z-score does the source give for `CCOC(=O)C[C@H]1[C@H](OC(=O)c2cc3ccccc3oc2=O)[C@@H](NC(=O)c2ccccc2)c2cc(OCCCO)ccc2N1C(=O)c1ccc2ccccc2n1` here?
**A.** 10.4 (active)

**Q.** With `C=CCOC(=O)[C@H]1[C@@H]2C(=O)O[C@@H](c3ccccc3)[C@@H](c3ccccc3)N2[C@@H](c2ccc(OCCOC(=O)[C@H]3C[C@H]4C(=O)N[C@@H](CCCCNC(C)=O)C(=O)N4[C@H]3c3cccc(OCCO)c3)cc2)[C@]12C(=O)Nc1ccccc12` as the molecule, how does the z-score read?
**A.** 3.6 (inactive)

**Q.** For `CC(C)C(CO)N1C(=O)[C@@H]2C3C(=O)OCCC/C=C\[C@H]3OC23C=CCN(CCN2CCOCC2)C(=O)[C@@H]13` (stereo partly drawn), which z-score is on record?
**A.** 0.81 (inactive)

**Q.** Which z-score does the source give for `O=C(NCCN1CCOCC1)C1N=C(c2ccc(OCCCO)cc2)N(c2ccccc2)O1` (stereo not drawn) here?
**A.** 6.99 (inactive)

**Q.** For `COC(=O)[C@@]1(Cc2ccccc2)[C@H]2c3cc(C(=O)N4CCCC4)n(Cc4ccc(S(C)(=O)=O)cc4)c3C[C@H]2CN1C(=O)c1ccccc1`, which z-score is on record?
**A.** 1.98 (inactive)

**Q.** For `O=C1[C@@]23C=C(Br)[C@H](C[C@@H]2CCOC3)[C@@]12CO2`, which z-score is on record?
**A.** -0.306 (inactive)

**Q.** For `O=C(c1ccccc1)N1C(=O)[C@]2(COC(c3ccc(OCCCO)cc3)=N2)Cc2ccccc21`, which z-score is on record?
**A.** 27.1 (active)

**Q.** With `Cc1nc2cc(Br)ccc2c(=O)o1` as the molecule, how does the z-score read?
**A.** 0.252 (inactive)

**Q.** For `CCCCC(CC)C(O)C1C=CC2C(=O)N(Cc3ccccc3)C(=O)C2N1n1cnnc1` (stereo not drawn), which z-score is on record?
**A.** 0.218 (inactive)

**Q.** With `CC(C)C(O)C1C=CC2C(=O)NC(=O)C2N1Nc1ccc(Cl)cc1Cl` (stereo not drawn) as the molecule, how does the z-score read?
**A.** 1.41 (inactive)

**Q.** For `COCCOC(=O)N1C(=O)[C@@]2(c3ccccc31)[C@H](c1ccc(O)cc1)N1[C@H](c3ccccc3)[C@H](c3ccccc3)OC(=O)[C@H]1[C@@H]2C(=O)Nc1nc2ccccc2s1`, which z-score is on record?
**A.** 1.31 (inactive)

**Q.** With `CC(C)C(=C=CC[C@@H](O)c1ccc(OCCO)cc1)C[C@@H](O)COCc1ccccc1` as the molecule, how does the z-score read?
**A.** 8.51 (active)

**Q.** For `O=C1C2C=CC(C(O)Cc3ccccc3)N(n3cnnc3)C2C(=O)N1Cc1ccccc1` (stereo not drawn), which z-score is on record?
**A.** 1.78 (inactive)

**Q.** With `COCCOC(=O)N1C(=O)[C@@]2(c3cc(C#Cc4ccc(OC)cc4)ccc31)[C@H](c1ccc(O)cc1)N1[C@H](c3ccccc3)[C@H](c3ccccc3)OC(=O)[C@H]1[C@@H]2C(=O)N1CCc2cc(OC)c(OC)cc2C1` as the molecule, how does the z-score read?
**A.** 1.92 (inactive)

**Q.** Which z-score does the source give for `COc1cc2c(cc1O)C(C1CC1)N(Cc1sc3ccccc3c1Cl)CC2` (stereo not drawn) here?
**A.** 13.1 (active)

**Q.** With `CC(C)C(=C=CC[C@H](O)c1ccc(OCCO)cc1)CCO` as the molecule, how does the z-score read?
**A.** 9.47 (active)

**Q.** With `CC(=O)NCCCC[C@@H]1NC(=O)[C@@H]2C[C@H](C(=O)NCCCCCNC(=O)CS)[C@H](c3cccc(OCCO)c3)N2C1=O` as the molecule, how does the z-score read?
**A.** 1.33 (inactive)

**Q.** For `NC(=O)NCC#Cc1ccc2c(c1)[C@]1(C(=O)N2)[C@H](c2ccc(O)cc2)N2[C@H](c3ccccc3)[C@H](c3ccccc3)OC(=O)[C@H]2[C@@H]1C(=O)O`, which z-score is on record?
**A.** 3.1 (inactive)

**Q.** Which z-score does the source give for `COc1cc(Br)cc(C(O)C2C=CC3C(=O)N(C)C(=O)C3N2N2CCCCC2)c1OC` (stereo not drawn) here?
**A.** 0.712 (inactive)
